Measurements from PubChem BioAssay (NCI).
Compounds without any hit were thinned out: in the full panel of roughly 83,000, 20% have a hit.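 Cell lines were cultured in 96-well plates, exposed to a single compound concentration, and assessed for percent growth 48 hours later.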 Active and inactive are the calls of the source. How the source made its calls: active means growth percent below 10; inactive means the rest.

Tests used:
Assay in all cases: NCI-60 one-dose screen, 48 h (100 = growth as untreated, 0 = no growth, -100 = all killed)
Settings in all cases: 10 µM unless noted
T-47D breast = system: T-47D breast
BT-549 breast = system: BT-549 breast
MDA-MB-435 melanoma = system: MDA-MB-435 melanoma
SW-620 colon = system: SW-620 colon
MCF7 breast = system: MCF7 breast
HCT-116 colon = system: HCT-116 colon
HCC-2998 colon = system: HCC-2998 colon
KM12 colon = system: KM12 colon

Measured: growth

COc1ccccc1-c1c(-c2ccc(Cl)cc2)c2cc3c(cc2[nH]c1=O)OCCO3
inactive: T-47D breast 66% | BT-549 breast 67.7% | MDA-MB-435 melanoma 65.2% | SW-620 colon 93.7% | MCF7 breast 42% | HCT-116 colon 47.7% | HCC-2998 colon 83.7% | KM12 colon 63.8%

CC[C@H](C)[C@@H]1NC(=O)[C@H](Cc2ccc(O)cc2)N(C)C(=O)[C@H](Cc2ccccc2)NC(=O)CN(C)C(=O)[C@@H]2CCCN2C(=O)[C@@H](Cc2ccccc2)N(C)C(=O)[C@H](CC(C)C)NC1=O
active: T-47D breast 0.772% | MDA-MB-435 melanoma -46.3% | SW-620 colon 3.59% | MCF7 breast -25% | HCT-116 colon 1.24% | HCC-2998 colon -23.9% | KM12 colon 1.4%
inactive: BT-549 breast 69.7%

CN1C(=O)N(C)C2NC(N/N=C/c3ccccc3)=NC21 (stereo unspecified)
inactive: T-47D breast 90.6% | BT-549 breast 100% | MDA-MB-435 melanoma 99.6% | SW-620 colon 102% | MCF7 breast 98.2% | HCT-116 colon 95.6% | HCC-2998 colon 103% | KM12 colon 108%

NNC(=O)/C(=C\c1ccc([N+](=O)[O-])cc1)CC(=O)c1ccc(Cl)c(Cl)c1
inactive: T-47D breast 77.1% | BT-549 breast 110% | MDA-MB-435 melanoma 96.9% | SW-620 colon 86% | MCF7 breast 73.8% | HCT-116 colon 88.9% | HCC-2998 colon 93.5% | KM12 colon 95.2%

CCOC(=O)c1c(SC)nn(-c2cc(=O)[nH]c3ccc(Br)cc23)c1N
inactive: T-47D breast 92.9% | BT-549 breast 116% | MDA-MB-435 melanoma 107% | SW-620 colon 94.2% | MCF7 breast 93.4% | HCT-116 colon 89.5% | HCC-2998 colon 102% | KM12 colon 99%

Nc1ncc(C#Cc2cncc(NC(=O)c3cccc(C(F)(F)F)c3)c2)c2cccnc12
inactive: T-47D breast 76.3% | BT-549 breast 63.1% | MDA-MB-435 melanoma 22.9% | SW-620 colon 49.3% | HCT-116 colon 21.8% | HCC-2998 colon 47.1% | KM12 colon 19%
active: MCF7 breast 4.41%

O=c1[nH]nc(-c2ccc(Cl)cc2)cc1Cc1cccc([N+](=O)[O-])c1
inactive: T-47D breast 85.2% | BT-549 breast 133% | MDA-MB-435 melanoma 112% | SW-620 colon 101% | MCF7 breast 84.8% | HCT-116 colon 100% | HCC-2998 colon 130% | KM12 colon 93.3%

NC(=O)c1cccc(-c2cc(C(N)=O)ccc2Cl)c1
inactive: T-47D breast 33.9% | BT-549 breast 57.9% | SW-620 colon 21.1% | MCF7 breast 23.5% | HCT-116 colon 25.4% | HCC-2998 colon 57.7% | KM12 colon 30.8%
active: MDA-MB-435 melanoma -27.6%

Cc1ccc(C2C3CC4CCCCC4N3[C@@]3(C(=O)Nc4cc(Cl)ccc43)C2C(=O)c2nc3ccccc3[nH]2)cc1 (stereo partly specified)
inactive: T-47D breast 27.4% | BT-549 breast 52.8% | MDA-MB-435 melanoma 26.5% | SW-620 colon 29.8% | MCF7 breast 13.8% | HCT-116 colon 19.5% | HCC-2998 colon 38.4% | KM12 colon 38%

O=C(Nc1nc2ccc(C(=O)N3CCN(c4ccc(Cl)c(Cl)c4)CC3)cc2s1)c1ccc(NCCc2ccccc2)c([N+](=O)[O-])c1
inactive: T-47D breast 84.4% | BT-549 breast 108% | MDA-MB-435 melanoma 111% | SW-620 colon 103% | MCF7 breast 96.7% | HCT-116 colon 95% | HCC-2998 colon 105% | KM12 colon 107%

Clc1ccc(C2CC(c3cccc(Nc4ccncc4)c3)=NN2c2cc(Cl)cc(Cl)c2)cc1 (stereo unspecified)
active: SW-620 colon -73.1% | MCF7 breast -8.62% | HCT-116 colon -74.2% | KM12 colon 9.65%
inactive: T-47D breast 86.4% | BT-549 breast 104% | MDA-MB-435 melanoma 12.7% | HCC-2998 colon 19.6%

COc1ccc2c(c1)OC13Oc4cc(OC)ccc4C=C1CCCC3=C2
active: MDA-MB-435 melanoma -10.4% | MCF7 breast 8.63% | KM12 colon -5.69%
inactive: T-47D breast 44.7% | BT-549 breast 35% | SW-620 colon 16.6% | HCT-116 colon 20% | HCC-2998 colon 57.9%

O=C1NC(=S)NC(=O)C1=Cc1cccc(C=C2C(=O)NC(=S)NC2=O)c1
inactive: T-47D breast 97.7% | BT-549 breast 87.5% | MDA-MB-435 melanoma 108% | SW-620 colon 106% | MCF7 breast 96.8% | HCC-2998 colon 107% | KM12 colon 107%
active: HCT-116 colon -76%

Nc1nc(N)nc(NCc2ccccc2)n1
inactive: T-47D breast 98.2% | BT-549 breast 106% | MDA-MB-435 melanoma 112% | SW-620 colon 112% | MCF7 breast 95.8% | HCT-116 colon 106% | HCC-2998 colon 94.7% | KM12 colon 104%

COc1ccc(C(=O)c2cc(C)c(OC)c(C)c2)c(OC)c1O
active: BT-549 breast 8.49% | MDA-MB-435 melanoma -40.3% | HCT-116 colon 1.83% | KM12 colon 7.53%
inactive: T-47D breast 40.2% | SW-620 colon 22% | MCF7 breast 16.1% | HCC-2998 colon 16.8%

COc1ccccc1OCC(=O)N1CCCCCC1
inactive: T-47D breast 103% | BT-549 breast 129% | MDA-MB-435 melanoma 101% | SW-620 colon 100% | MCF7 breast 92.8% | HCT-116 colon 123% | HCC-2998 colon 108% | KM12 colon 97.3%

CCc1nc(C)cn1C(=O)OCc1nc2nc(Cl)nc(N3CCOCC3)c2[nH]1
active: T-47D breast -47.9% | BT-549 breast -18.8% | MDA-MB-435 melanoma -73.6% | SW-620 colon -47.9% | MCF7 breast -22.4% | HCT-116 colon -71.5%
inactive: HCC-2998 colon 26.5% | KM12 colon 20.8%

C1=C2CNCC3=Cc4ccc5ccccc5c4OC23Oc2c1ccc1ccccc21
inactive: T-47D breast 66.7% | BT-549 breast 79.9% | MCF7 breast 12% | HCT-116 colon 11.1% | HCC-2998 colon 56.9% | KM12 colon 15.2%
active: MDA-MB-435 melanoma -69.7% | SW-620 colon 8.75%

COc1ccc(-c2nc(SC(C)C)nc(NNC(N)=O)c2C#N)cc1
active: MDA-MB-435 melanoma 3.51%
inactive: T-47D breast 84.8% | BT-549 breast 102% | SW-620 colon 50.7% | MCF7 breast 84.3% | HCT-116 colon 102% | HCC-2998 colon 88.9% | KM12 colon 58.6%

COc1ccc(/C=N/NC(=O)c2cccc3cc[nH]c23)cc1O
active: MDA-MB-435 melanoma -21.4% | MCF7 breast 8.85%
inactive: T-47D breast 41.4% | BT-549 breast 55.9% | SW-620 colon 29.8% | HCT-116 colon 21.8% | HCC-2998 colon 55.4% | KM12 colon 29.8%

Cc1cc2cc3cc(C)c(N)cc3[n+](C)c2cc1N
active: T-47D breast 8.77% | BT-549 breast 9.11% | MDA-MB-435 melanoma 9.46% | SW-620 colon 9.45% | MCF7 breast 8.32% | HCT-116 colon 3.49% | HCC-2998 colon 9.7% | KM12 colon 5.06%

Cn1c(=O)c2[nH]c(CCCc3nc4c([nH]3)c(=O)n(C)c(=O)n4C)nc2n(C)c1=O
inactive: T-47D breast 96.4% | BT-549 breast 121% | MDA-MB-435 melanoma 111% | SW-620 colon 112% | MCF7 breast 92.8% | HCT-116 colon 108% | HCC-2998 colon 112% | KM12 colon 118%

COc1ccc(-c2nc(SCC(C)C)nc(N/N=C(/C)c3ccc(OC)c(OC)c3)c2C#N)cc1
inactive: T-47D breast 54.7% | BT-549 breast 97.8% | MDA-MB-435 melanoma 87.9% | SW-620 colon 84.4% | MCF7 breast 80.6% | HCT-116 colon 96.6% | HCC-2998 colon 92.4% | KM12 colon 74%

CCCCCCN(C)Cc1ccc(OCCOc2ccc(CN(C)CCCCCC)cc2)cc1
inactive: BT-549 breast 26.2%
active: T-47D breast -13.7% | MDA-MB-435 melanoma -17.4% | SW-620 colon -70.2% | MCF7 breast -76.3% | HCT-116 colon -96.1% | HCC-2998 colon -87.5% | KM12 colon -19.3%

NC(=S)N/N=C/c1ccc(OC(=O)COc2cc(Cl)c(Cl)cc2Cl)cn1
inactive: T-47D breast 49.3% | BT-549 breast 64.3% | MDA-MB-435 melanoma 71.7% | SW-620 colon 59.6% | MCF7 breast 28.5% | HCT-116 colon 67.9% | HCC-2998 colon 63.7% | KM12 colon 70.9%

COc1ccc(C2=NN(C(C)=O)C(c3cn(Cc4ccc(Cl)cc4)c4ccccc34)C2)cc1 (stereo unspecified)
inactive: T-47D breast 51.8% | BT-549 breast 97.1% | MDA-MB-435 melanoma 96.5% | SW-620 colon 98.2% | MCF7 breast 84.5% | HCT-116 colon 86.3% | HCC-2998 colon 95.5% | KM12 colon 86.4%

O=C(CN1CCOCC1)Nc1ccc2ncnc(Nc3ccc(OCc4cccc(F)c4)c(Cl)c3)c2c1
inactive: T-47D breast 18.5% | BT-549 breast 70.8% | MDA-MB-435 melanoma 72.1% | SW-620 colon 109% | MCF7 breast 54.7% | HCT-116 colon 64.5% | HCC-2998 colon 88.6% | KM12 colon 83.2%

COc1ccc(/C=C\c2nc3ccccc3s2)cc1OP(=O)(O)O
active: MDA-MB-435 melanoma -70.4%
inactive: T-47D breast 41.4% | BT-549 breast 44.3% | SW-620 colon 23.2% | MCF7 breast 21.7% | HCT-116 colon 25.9% | HCC-2998 colon 66.9% | KM12 colon 31.4%

COc1cc(-c2nc3sccn3c2-c2ccnc(NCCNS(=O)(=O)c3ccc(F)cc3)n2)ccc1F
inactive: BT-549 breast 10.5% | SW-620 colon 26.9% | HCC-2998 colon 43.5%
active: T-47D breast -3.67% | MDA-MB-435 melanoma 2.5% | MCF7 breast 5.83% | HCT-116 colon 6.58% | KM12 colon 9.07%

Cc1ccc2[nH]c(=S)n(-c3ccc(S(=O)(=O)Nc4ccc(Cl)nn4)cc3)c(=O)c2c1
inactive: T-47D breast 96.7% | BT-549 breast 83.3% | MDA-MB-435 melanoma 102% | SW-620 colon 96.2% | MCF7 breast 95% | HCT-116 colon 39.7% | HCC-2998 colon 104% | KM12 colon 104%

CCCCCOc1ccc(/C=N/Nc2cc(C)nc3ccc(Br)cc23)cc1
active: MDA-MB-435 melanoma -46.9% | SW-620 colon -61.2% | MCF7 breast -73% | HCT-116 colon -79.9% | HCC-2998 colon -58.3% | KM12 colon -65.5%
inactive: T-47D breast 83.4% | BT-549 breast 103%

COc1ccc(C(O)c2cc3c(N)c(C(=O)Nc4ccccc4)sc3nc2C)cc1 (stereo unspecified)
inactive: T-47D breast 51.7% | BT-549 breast 31.6% | SW-620 colon 19.3% | MCF7 breast 13.4%
active: MDA-MB-435 melanoma -15.1% | HCT-116 colon 6.95% | HCC-2998 colon 9.2% | KM12 colon 3.05%
